The panel holds about 83,000 compounds, 20% with a hit somewhere; the sample as a whole holds those more often.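 Percent growth is the endpoint: 0 to 100 indicates growth inhibition (40 means 60% inhibition), 0 means no net growth, and negative values indicate cell death.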 Unmarked numbers belong to inactive results. The source made the active and inactive calls. Rule for the calls: active = growth percent below 10; inactive = the rest.

Test systems include DU-145 prostate; K-562 leukemia; MALME-3M melanoma; MDA-MB-231 breast; RXF 393 renal; SF-268 CNS; SF-295 CNS; SF-539 CNS; UACC-257 melanoma; M14 melanoma; HCT-15 colon; HT29 colon; SNB-75 CNS; SNB-19 CNS; U251 CNS; PC-3 prostate; SK-MEL-5 melanoma; UACC-62 melanoma; LOX IMVI melanoma; SK-MEL-28 melanoma.
Holding throughout (assay): NCI-60 one-dose screen, 48 h (100 = growth as untreated, 0 = no growth, -100 = all killed)
Holding throughout (settings): 10 µM unless noted

With `COc1ccc(-c2oc(=O)ccc2-c2cc(OC)c(OC)c(OC)c2)cc1F`, the growth was 109% with DU-145 prostate; 26.7% in the assay on K-562 leukemia; 68.9% in the assay with MALME-3M melanoma; 77.3% in the assay with MDA-MB-231 breast; 90.9% with RXF 393 renal; 95.3% with SF-268 CNS. Further, the growth in the assay on SF-295 CNS was 62.4%; in the assay with SF-539 CNS, 80.4%; with UACC-257 melanoma, 66.4%; with M14 melanoma it was 60.8%; in the assay on HCT-15 colon, 68.2%; with HT29 colon it was 44.4%. In addition, the growth in the assay on SNB-75 CNS is 106%; in the assay on SNB-19 CNS it was 92.1%; with U251 CNS it was 81.9%; with PC-3 prostate, 66.4%; with SK-MEL-5 melanoma, 66.5%; with UACC-62 melanoma, 53.6%. Moreover, the growth with LOX IMVI melanoma was 67.4%.
As to `Nc1nc(N)c2c(n1)NC(c1sc(Cl)nc1Cl)CC(c1ccccc1)=N2` (stereo not drawn), the growth in the assay with DU-145 prostate is 75.1%; in the assay with K-562 leukemia it was 17.5%; with MALME-3M melanoma, 26.8%; with MDA-MB-231 breast it was 47.8%; in the assay on RXF 393 renal, 43.8%; with SF-268 CNS, 53.6%. For the same compound, the growth with SF-295 CNS was 35.2%; in the assay with SF-539 CNS it was 35.4%; in the assay with UACC-257 melanoma, 68.6%; in the assay with M14 melanoma, 26.2%; in the assay on HCT-15 colon, 27.9%; with HT29 colon, 12.6%. Moreover, the growth was 30.1% with SNB-75 CNS; 61.7% in the assay with SNB-19 CNS; 33.3% with U251 CNS; 59.5% in the assay with PC-3 prostate; 33.5% in the assay with SK-MEL-5 melanoma; 45.7% in the assay with UACC-62 melanoma. In addition, the growth in the assay on LOX IMVI melanoma was 41.5%; in the assay with SK-MEL-28 melanoma, 62.3%.
Take `Cc1ccc2nc(CN(CCN(Cc3nc4ccc(C)cc4[nH]3)Cc3nc4ccc(C)cc4[nH]3)Cc3nc4ccc(C)cc4[nH]3)[nH]c2c1`: the growth in the assay with DU-145 prostate is -99.6% (active); in the assay with K-562 leukemia, -25.7% (active); in the assay on MALME-3M melanoma, -70.4% (active); in the assay with MDA-MB-231 breast it was -81.7% (active); with RXF 393 renal, -92.5% (active); in the assay with SF-268 CNS it was -85% (active). Also, the growth in the assay on SF-295 CNS was -86.8% (active); in the assay on SF-539 CNS, -99.7% (active); in the assay on UACC-257 melanoma it was -91.8% (active); with M14 melanoma, -79.4% (active); with HCT-15 colon, -94.3% (active); in the assay with HT29 colon, -98.2% (active). Moreover, the growth was -100% (active) in the assay on SNB-75 CNS; -100% (active) with SNB-19 CNS; -94.1% (active) with U251 CNS; -83.4% (active) in the assay on PC-3 prostate; -100% (active) with SK-MEL-5 melanoma; -85.3% (active) with UACC-62 melanoma. Further, the figures for the growth with LOX IMVI melanoma and in the assay on SK-MEL-28 melanoma were -90.8% (active) and -94.8% (active), respectively.
Regarding `COc1c(C(=O)/C=C/c2ccc(C)o2)c(O)cc2occc12`, the growth in the assay on DU-145 prostate was 87.1%; in the assay with K-562 leukemia it was 22.5%; in the assay with MALME-3M melanoma, 76.7%; in the assay on MDA-MB-231 breast, 89%; in the assay on RXF 393 renal, 62%; in the assay on SF-268 CNS, 80.1%. Moreover, the growth in the assay on SF-295 CNS is 82.4%; in the assay on SF-539 CNS, 80.6%; in the assay on UACC-257 melanoma, 86.1%; in the assay with M14 melanoma it was 55.5%; in the assay on HCT-15 colon, 35.9%; with HT29 colon it was 65.2%. In addition, the growth in the assay on SNB-75 CNS was 59.8%; with SNB-19 CNS, 76.5%; in the assay with U251 CNS, 75.4%; in the assay on PC-3 prostate it was 72.2%; with SK-MEL-5 melanoma it was 86.6%; with UACC-62 melanoma, 58.6%. For the same compound, the growth in the assay on LOX IMVI melanoma was 71.2%.
`CN(C)CCOc1nc2c3ccncc3cc(-c3cccc(Cl)c3)c2c2cnccc12`: the growth is 30.7% with DU-145 prostate; -34.7% (active) with K-562 leukemia; 40.1% in the assay with MALME-3M melanoma; 24% in the assay with MDA-MB-231 breast; 1.01% (active) in the assay with RXF 393 renal; 35.1% with SF-268 CNS. Further, the growth with SF-295 CNS was 31.6%; in the assay with SF-539 CNS, 32%; with UACC-257 melanoma it was 47.3%; in the assay with M14 melanoma, 26%; in the assay with HCT-15 colon, 22.1%; in the assay on HT29 colon, 17%. Moreover, the growth with SNB-75 CNS is 39.8%; with SNB-19 CNS it was 28.4%; with U251 CNS, 28%; in the assay with PC-3 prostate, 30.1%; in the assay with SK-MEL-5 melanoma it was 10.8%; in the assay on UACC-62 melanoma, 24.6%. The growth is 5.79% (active) in the assay with LOX IMVI melanoma and 13.3% with SK-MEL-28 melanoma.
Consider `C=C(C)c1ccc(/C=N/NC(N)=S)cc1`, for which the growth in the assay on DU-145 prostate is 97.6%; in the assay on K-562 leukemia, 89%; in the assay on MALME-3M melanoma, 116%; in the assay on MDA-MB-231 breast, 96.8%; in the assay on RXF 393 renal, 94.6%; in the assay on SF-268 CNS it was 109%. The growth in the assay with SF-295 CNS was 76.5%; in the assay on SF-539 CNS it was 99.2%; in the assay on UACC-257 melanoma, 257%; in the assay on M14 melanoma, 87.2%; in the assay with HCT-15 colon, 96%; in the assay on HT29 colon, 86.1%. The growth in the assay on SNB-75 CNS was 104%; in the assay on SNB-19 CNS, 97.3%; with U251 CNS, 93.9%; with PC-3 prostate, 100%; in the assay with SK-MEL-5 melanoma, 95.1%; in the assay on UACC-62 melanoma, 88.9%. Further, the growth in the assay with LOX IMVI melanoma was 97.4%; with SK-MEL-28 melanoma, 109%.
Regarding `Cc1ccc2cc3c(NC(=O)c4cccnc4)nn(C)c3nc2c1`, the growth is 100% in the assay with DU-145 prostate; 85.8% in the assay on K-562 leukemia; 99.1% in the assay on MALME-3M melanoma; 83.8% in the assay on MDA-MB-231 breast; 89.3% in the assay on RXF 393 renal; 97.3% in the assay on SF-268 CNS. Further, the growth in the assay with SF-295 CNS was 101%; in the assay on SF-539 CNS, 97.1%; with UACC-257 melanoma it was 99.3%; in the assay on M14 melanoma, 93.3%; in the assay on HCT-15 colon, 91.6%; in the assay with HT29 colon, 75.8%. Moreover, the growth with SNB-75 CNS was 73.8%; with SNB-19 CNS it was 82.6%; in the assay on U251 CNS, 85.2%; with PC-3 prostate it was 62.5%; in the assay on SK-MEL-5 melanoma, 83.1%; in the assay with UACC-62 melanoma, 88.7%. Moreover, the growth with LOX IMVI melanoma was 92.4%; in the assay on SK-MEL-28 melanoma, 96%.
